# Bioassay records (PubChem BioAssay)
# This is a sample that favours compounds with a hit; in the whole collection about 2.7% have one here.
# ERG-DNA inh = inhibitors of human ERG Ets domain-DNA interaction | P11308 | fluorescence polarization, His-ERG Ets domain / labelled DNA | AID 624246 | 370,000 compounds, 0.028% hits | Potency, µM (titrated, usually from 76.9 µM), without a hit: top-dose FP activity, negative = inhibition, actives largely listed as inhibitors; active means well fitted inhibition curve with a large enough effect in the polarisation, with a control signal flat; inconclusive means small, poorly fitted or top-dose-only effect, or effect the other way, or a change in a side signal; inactive means no such curve, though single readings can be large or run the other way; the % refers to the polarisation;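 further: polarization taken with two DNA probes labelled with fluorescein and Texas red; potency means the concentration at half of the fitted maximal effect; % of control where 0% means no effect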
#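 His-tagged ERG Ets domain (1 uM in the protein solution; 300mM KCl, 50mM Tris-HCl, 1mM EDTA, 1mM DTT, pH 7.5) received compound, then a probe mix of 5 nM fluorescein-DNA and 100nM Texas-615-DNA. Fluorescence polarization was read for both dyes.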
# LDHA block = blocks human lactate dehydrogenase A; purified LDHA, NADH/diaphorase-resazurin fluorescence; hits give low values; 480,000 compounds, 0.15% hits; P00338; AID 1347041; activity change, % (values are at about 110 or 230 µM); in the data active means activity change below about -30%; inconclusive means mostly about -25% to -30%;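 further: plate controls were DMSO wells for no effect and wells without enzyme for full effect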
#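 Remaining NADH was detected by diaphorase (0.133 mg/mL) converting 37 µM resazurin to fluorescent resorufin, read at 0 and 20 minutes. The preceding 5-minute room-temperature reaction used 2 nM LDHA, 0.2 mM sodium pyruvate and 0.06 mM NADH at pH 7.4.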
# Nrf2 inh = blocks Nrf2 signaling. A549 ARE-Fluc reporter, luciferase luminescence, 18-24 h. Potency, µM (doses to about 46 µM), for the others: top-dose activity change, negative = inhibition, actives largely listed as inhibitors. 360,000 compounds, 2.1% hits; further: potency means the concentration at half of the fitted maximal effect; on the % scale 0 is the no-effect control and ±100 the full control effect; nearly all actives have a fitted effect of over 60% in size
#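 Nrf2 activity is the BugLite luminescence, read 15 min after reagent at room temperature, following CellTiter-Fluor cytotoxicity readout (30 min, 37C). Compound titrations were applied for 18-24 h to 5000 A549 ARE_Fluc cells/well in 5% FBS OPTI-MEM.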
# 12-LOX inh = ALOX12 (human) lipoxygenase inhibition | purified 12hLO, xylenol orange hydroperoxide absorbance | 580,000 compounds, 1.1% hits | P18054 | Potency, µM (highest dose often 108 µM), inactives show at the highest dose activity change, negative = inhibition, hits mostly inhibitors; further: potency means the concentration at half of the fitted maximal effect; on the % scale 0 is the no-effect control and ±100 the full control effect
# Target sequence (P18054 whole entry, looked up): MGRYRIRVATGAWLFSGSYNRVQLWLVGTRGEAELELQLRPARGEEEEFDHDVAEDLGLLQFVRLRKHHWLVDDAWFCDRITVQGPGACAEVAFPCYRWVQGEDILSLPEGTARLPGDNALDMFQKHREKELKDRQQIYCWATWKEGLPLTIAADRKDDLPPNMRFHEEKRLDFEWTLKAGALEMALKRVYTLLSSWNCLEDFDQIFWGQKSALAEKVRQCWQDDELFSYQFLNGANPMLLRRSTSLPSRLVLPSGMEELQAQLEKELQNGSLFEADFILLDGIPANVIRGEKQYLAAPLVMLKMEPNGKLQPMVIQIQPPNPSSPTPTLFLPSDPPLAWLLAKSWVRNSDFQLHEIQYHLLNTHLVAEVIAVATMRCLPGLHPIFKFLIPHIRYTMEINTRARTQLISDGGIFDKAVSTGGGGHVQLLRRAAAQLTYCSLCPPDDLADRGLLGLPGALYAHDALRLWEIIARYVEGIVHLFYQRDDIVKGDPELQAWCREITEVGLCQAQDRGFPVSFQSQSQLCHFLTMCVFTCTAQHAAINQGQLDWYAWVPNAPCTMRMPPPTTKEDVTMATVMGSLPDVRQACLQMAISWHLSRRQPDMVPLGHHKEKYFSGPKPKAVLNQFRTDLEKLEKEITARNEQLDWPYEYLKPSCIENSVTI
#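 Purified human 12hLO (150 nM final) in 25 mM Hepes, 0.01% Triton X-100, pH 7.0 was preincubated 15 min at room temperature with compound. Then 40 uM arachidonic acid was added, 30 min. Hydroperoxide was read by Fe-XO absorbance ratio 573/405 nm.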
# Nrf2 ARE act = Nrf2 pathway activation; AID 624171; Potency, µM (titrated, usually from 46.1 µM), for inactives: at the highest dose activation, actives largely listed as activators; AREc32 ARE-luciferase reporter (MCF7-derived line), luminescence, 24 h; 410,000 compounds, 0.31% hits; further: potency means the concentration at half of the fitted maximal effect; % of control where 0% means no effect; nearly all actives have a fitted effect of over 65% in size
#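 Reporter line AREc32 (ARE-Fluc), seeded overnight in OPTI-MEM with 5% FBS; compound pin-transferred, 24 hr at 37 deg C, 5% CO2; luminescent read-out.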
# A549 tox = kills or reduces viability of A549 cells in Nrf2 counter-screen; A549 ARE-Fluc cells, CellTiter-Fluor viability, 18-24 h; Potency, µM (top dose mostly 46 µM), for inactives: top-dose activity change, negative = cytotoxicity, hits mostly inhibitors; 390,000 compounds, 0.16% hits; further: potency means the concentration at half of the fitted maximal effect; on the % scale 0 is the no-effect control and ±100 the full control effect
#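 A549 ARE_Fluc cells in 5% FBS OPTI-MEM were exposed to compounds in concentration-response for 18-24 h at 37 deg C. Viability was read by CellTiter-Fluor fluorescence (Ex 405/Em 525) after 30 min, before the luciferase read.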
# An asterisk follows results filed as active; ? = inconclusive; . = no result shown; ! = not confirmed by another sample; [ ] = dose if it differs, or a comment. Unless noted, the call rests on the fitted dose curve; in most records, active means well fitted curve in the direction sought with a large enough effect; inconclusive means small, poorly fitted or top-dose-only effect, or another doubt; inactive means no such curve, though single readings can be large; an effect the other way counts as inactive or inconclusive.
SMILES,ERG-DNA inh,LDHA block,Nrf2 inh,12-LOX inh,Nrf2 ARE act,A549 tox
Cc1ccc(C)c(-c2nnc(NC(=O)c3ccc([N+](=O)[O-])o3)o2)c1,-16%,2,-8%,?,3.5µM*,-25%
Cc1nc2cc(-c3cccc(F)c3)nn2c(C)c1CCC(=O)NCCc1ccccc1,12%,0,?,1%,1%,2%
COc1cc(-c2nnc(NC(=O)CCS(=O)(=O)c3ccccc3)o2)cc(OC)c1OC,-4%,2,4%,-19%,11µM*,-26%
[O-]/C(=C(\C(=S)Nc1ccc(SC(F)F)cc1)[n+]1ccccc1)c1cc(Cl)ccc1Cl,5%,1,21µM*,?,0%,?
O=C1N=c2ccc(Br)cc2=C1c1sc(=S)n(NS(=O)(=O)c2ccccc2)c1O,-6%,13,18%,35µM*,6%,-6%
CC(C)Cc1ccc(C(C)(N)C(=O)O)cc1 (stereo not drawn),.,2,.,?,.,.
CCOc1cccc(-c2c(C(=O)N/N=C/c3ccc(C)s3)nnn2-c2nonc2N)c1,7%,0,-9%,21%,0%,-8%
COc1ccc(-c2n[nH]c(=S)n2-c2ccc(C)cc2C)cc1,6%,-4,-13%,6.3µM*,0%,-5%
COc1ccc(CN(C)CC(=O)N2c3ccccc3NC(=O)CC2C)cc1F (stereo not drawn),.,-1,.,?,.,.
CSC1=N/C(=C\c2ccc(I)o2)C(=O)S1,.,9,.,5.6µM*,.,.
O=C(Nc1ccc(C(F)(F)F)cc1)c1ccc(N2C(=O)CCS2(=O)=O)cc1,.,10,.,?,.,.
Cc1ccc(S(=O)(=O)N2CCN(CCOc3cccc(C)c3)CC2)cc1,-2%,0,21µM*,264%,0%,-7%
COc1ccc(NC(=O)CCOc2ccccc2F)cc1S(=O)(=O)N1CCCCC1,-7%,-4,21µM*,?,0%,-23%
CCc1cccc(NS(=O)(=O)c2ccc3c(c2)NC(=O)C(C)S3)c1 (stereo not drawn),1%,0,16µM*,-18%,0%,-1%
CC(=O)c1ccc(N2CCN(CC(O)COC(c3ccccc3)c3ccccc3)CC2)cc1 (stereo not drawn),3%,-21,-9%,?,8%,2%
Cc1cc(C(=O)COc2cccnc2[N+](=O)[O-])c(C)n1-c1ccccc1,-3%,1,2.9µM*,-17%,-2%,-10%
COc1cccc2[nH]c(C(=O)NCCCN(C)C)cc12,.,12,.,-11%,.,.
O=C(CSc1ncccc1C(=O)O)NC12CC3CC(CC(C3)C1)C2,-7%,-1,12%,22µM*,0%,-4%
CC(=O)c1c(C)[nH]c(C(=O)OCc2ccccc2)c1C,-1%,-5,?,0%,16%,4%
CC(=O)C(Cl)C(=O)Nc1ccccc1 (stereo not drawn),-2%,-4,?,-16%,7%,-4%
COc1ccc(OC)c(CNn2c(-c3cccc(C)c3)nc3ccccc3c2=O)c1,.,-2,18µM*,15%,-1%,-14%
COc1cccc2cc(C(=O)OCC(=O)c3ccccc3)c(=O)oc12,.,-1,.,22%,.,.
Cc1cc(C(=O)Cn2nnc(-c3ccc(Cl)cc3)n2)c(C)n1CC1CCCO1 (stereo not drawn),.,-4,13µM*,24%,0%,-9%
COCCNc1nc(-c2[nH]c(C)c(C(=O)OC)c2C)cs1,.,27,.,?,.,.
C=CC[C@@H](CC(=O)N(CCO)Cc1ccccc1)C(=O)N[C@@H](COC(=O)[C@@H](CC=C)Cc1ccc(F)cc1)Cc1c[nH]c2ccccc12,-1%,1,?,-36%,-4%,?
SMILES,ERG-DNA inh,LDHA block,Nrf2 inh,12-LOX inh,Nrf2 ARE act,A549 tox
CC1=C(C(=O)Nc2ccc(C)cc2C)C(c2ccc(C(C)C)cc2)NC(=S)N1 (stereo not drawn),.,-24,.,?,.,.
Cc1nn(Cc2ccccc2)c(C)c1C(=O)OCC(=O)c1cc(C)n(CC(F)(F)F)c1C,5%,4,16µM*,0%,1%,-9%
Cc1ccc(CNC(=O)Cn2ccc3cc(S(=O)(=O)N4CCCCCC4)ccc32)cc1,3%,-4,15µM*,-1%,1%,?
CCN(CC)CCCOc1ccccc1-c1ccccc1,.,8,.,?,.,.
Cc1cccc(NCCC(=O)c2ccc(Br)cc2)c1,.,3,?,-11%,?,2%
O=C(CCNc1nc(Cl)nc2nc[nH]c12)NCCc1c[nH]c2ccc(Cl)cc12,.,0,.,-5%,.,.
CS(=O)(=O)N(Cc1ccc(Cl)cc1)c1ccc(C(=O)Nc2cccnc2)cc1,-8%,-6,16µM*,-3%,0%,-19%
CC(C)c1ccccc1NC(=O)c1nn(Cc2ccccc2)c(=O)c2ccccc12,.,-6,.,-5%,.,.
COc1cc(OC)cc(C(=O)/C=C2\Sc3ccccc3N2C)c1,4%,-8,17%,-6%,3%,-1%
O=C(Nc1ccccc1)C1CCCN(C(=O)c2ccc(Cl)cc2)C1 (stereo not drawn),4%,-11,?,-6%,0%,1%
CCC(C)Nc1nc(N)c([N+](=O)[O-])c(Nc2ccccc2OC)n1 (stereo not drawn),6%,4,15µM*,0%,5%,?
COC(=O)N/N=C/c1cn(Cc2ccc(F)cc2)c2ccccc12,7%,-4,?,7%,4%,-1%
O=C(Nc1ccc(Oc2ccccc2)nc1)C1CCN(Cc2cccc(F)c2)CC1,2%,3,18µM*,11%,2%,?
O=C(/C=C/c1ccco1)N(Cc1cccs1)C1CC1,.,3,.,35µM*,.,.
CC[N+](C)(CC)CC(C[N+](C)(CC)CC)OCc1ccccc1,.,0,.,14µM*,.,.
CN(C)c1ccc2ncccc2c1,.,32,.,5µM*,.,.
COc1cccc(NC(=O)CSc2nc3ccccc3o2)c1,.,0,.,?,.,.
COc1ccc(-c2nnc3c4ccccc4c(C)nn23)cc1,1%,-5,?,0%,4.5µM*,-10%
CCCCCCCCCOc1ccc(C#N)c(O)c1,.,1,.,?,.,.
COc1ccc2c(c1)Oc1nc(-c3cccs3)nc(SCC(=O)Nc3cccc(C(=O)O)c3)c1C2,.,-7,.,.,.,.
CCCCn1c(N)c(N(C)C(=O)Cn2c(CC)nc3ccccc32)c(=O)[nH]c1=O,.,2,.,-11%,.,.
CC(NC(=O)/C(C#N)=C\c1ccccc1OC(F)F)c1ccccc1 (stereo not drawn),.,-3,.,?,.,.
COc1ccccc1C(=O)NCCC(=O)Nc1ccc(S(=O)(=O)N2CC(C)CC(C)C2)cc1 (stereo not drawn),?,1,13µM*,2%,-1%,-6%
Cc1cc(N2CCN(CCO)CC2)n2nc(C)c(-c3ccc(F)cc3)c2n1,.,10,.,11%,.,.
CCCCOc1ccc(C(=O)NC(=S)NCCCO)cc1Br,.,2,.,7.9µM*,.,.
